High-throughput results deposited in PubChem BioAssay by National Center for Advancing Translational Sciences (NCATS).
Shown are actives, neighbours in structure and some others; about 4.5% of the full set was active somewhere.
ERK AVP block: blocks ERK signaling stimulated by vasopressin; HEK293-V1b, vasopressin-stimulated pERK AlphaScreen; Potency, µM (doses to about 57.5 µM), usual class: inhibitors; 72,000 compounds, 0.99% hits; AID 995; also: nearly all actives have a fitted effect of over 55% in size
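qHTS, compounds titrated on V1b-expressing HEK293 cells. Preincubation 30 min at 37C, vasopressin 25 nM for 5 min, lysis 10 min, bead incubation 5 hr at room temperature.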
TSHR agonist: activates the human thyroid stimulating hormone receptor | HEK293-CNG-TSHR cells (CNG channel as cAMP sensor), membrane potential dye, cAMP | Potency, µM (top dose mostly 57.1 µM), actives largely listed as activators | 73,000 compounds, 0.48% hits | AID 926; active = well fitted activation curve with a large enough effect in the main read-out, with a control signal flat, not every such curve was filed as active; inconclusive = small, poorly fitted or top-dose-only effect, or a change in a side signal; inactive = no such curve, though single readings can be large or run the other way; reference of the percent scale not stated here;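 also: the control signal comes from parental cells without the receptor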
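HEK 293 cells stably expressing TSHR and a cAMP-gated CNG channel; parental CNG-only cells as counterscreen. Cells preloaded 60 min with membrane potential dye plus 100 uM RO 20-1724, then compound 30 min; fluorescence read at 590 nm.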
HEK293 cAMP ctrl: raises cAMP in parental HEK293 cells, TSHR agonist counter-screen; parental HEK293 CNG cAMP sensor, membrane potential fluorescence; Potency, µM (highest dose often 57.1 µM), most hits filed as activators; 73,000 compounds, 2.5% hits; AID 938; also: nearly all actives have a fitted effect of over 55% in size
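Counterscreen for endogenous-receptor signalling: CNG-channel HEK 293 cells report cAMP rise by membrane depolarization. After 60 min dye equilibration with 100 uM RO 20-1724, compounds incubated 30 min before bottom-read fluorescence at 590 nm.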
Casp7 inh: allosteric or competitive inhibitors of human caspase-7; Potency, µM (top dose mostly 57.5 µM), usual class: inhibitors; P55210; recombinant caspase-7, Ac-DEVD-AFC fluorescence rate; AID 889; 75,000 compounds, 0.02% hits; active = well fitted inhibition curve with a large enough effect in the main read-out, with a control signal flat, not every such curve was filed as active; inconclusive = small, poorly fitted or top-dose-only effect, or a change in a side signal
GBA activity: modulators of human glucocerebrosidase; purified enzyme, resorufin glucoside fluorescence (screen aimed at inhibitors), 20 min; Potency, µM; P04062; 48,000 compounds, 1.1% hits; AID 360; in the data active = potency below about 15 µM; inconclusive = mostly about 16 µM to 33 µM;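 also: the screen sought inhibitors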
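Compounds titrated against 0.2 nM normal enzyme, 30 uM resorufin beta-D-glucopyranoside substrate, citrate/phosphate buffer with taurocholate and tween-20, pH 5.9. Reaction ran 20 min at room temperature; fluorescence (Ex 548/Em 600) gave AC50.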
Casp1 inh: blocks human caspase-1 allosterically or competitively; P29466; Caspase-1 enzyme, Ac-WEHD-AFC fluorogenic rate; Potency, µM (series often up to 57.5 µM), hits mostly inhibitors; 75,000 compounds, 0.03% hits; AID 900
Numbers stand for hits; . = inactive; ? = inconclusive; / = no result shown; [ ] = dose if it differs, or a comment. Unless noted, calls follow the shape of the dose curve; as a rule, active = well fitted curve in the direction sought with a large enough effect; inconclusive = small, poorly fitted or top-dose-only effect, or another doubt; inactive = no such curve, though single readings can be large; an effect the other way counts as inactive or inconclusive.

SMILES | ERK AVP block | TSHR agonist | HEK293 cAMP ctrl | Casp7 inh | GBA activity | Casp1 inh
O=S(=O)(Nc1cc(Cl)ccc1N1CCCCC1)c1cccs1 | . | . | . | . | 15 | .
O=C(NC1CCCCCCC1)C1CCN(S(=O)(=O)N2CCC3(CC2)OCCO3)CC1 | . | . | . | . | 11 | .
CCOC(=O)c1ccccc1NC(=O)CSc1nnc(COc2ccccc2C)n1C | . | ? | 15.8µM | . | . | .
Cc1cnc(CNc2ncnc3ccc(-c4c(C)noc4C)cc23)cn1 | . | / | . | . | / | .
c1ccc2c(c1)NC1(CCCCC1)n1c-2nc2ccccc21 | . | / | . | . | . | ?
O=C(NC1CCCCC1)C(c1ccc(F)cc1)N(Cc1ccco1)C(=O)Cn1nnc2ccccc21 (stereo not given) | . | ? | 15.8µM | . | . | .
COc1ccc(OC)c(CNC(=O)C2CCN(S(=O)(=O)N3CCCC3)CC2)c1 | . | .[11.4 µM] | . | . | . | .
CCOC(=O)c1cc(C)n(CCc2ccccc2)c1C | . | ? | 25µM | . | . | .
C=CCOc1ccccc1/C=N/O | ? | ? | 25µM | . | . | .
C[C@H]1[C@H](C)CC[C@]2(C(=O)O)CC[C@]3(C)C(=CC[C@@H]4[C@]5(C)C[C@H](O)[C@@H](O)[C@@](C)(CO)[C@@H]5[C@H](O)C[C@@]43C)[C@H]12 | .[11.5 µM] | ? | ? | .[11.5 µM] | / | .[11.5 µM]
COC(=O)[C@@]1(Cc2ccc(OC)cc2)[C@H]2c3cc(C(=O)N4CCCC4)n(C[C@H](O)CO)c3C[C@H]2CN1C(=O)c1ccccc1 | . | . | . | . | / | .
COc1ccc(-c2nc3cnc(OC)nc3n(C[C@H]3CCCO3)c2=O)cc1 | . | ? | 20µM | . | / | .
C/C(C[n+]1ccccc1)=N\N=C(N)N | .[11.5 µM] | .[11.4 µM] | .[11.4 µM] | .[11.5 µM] | / | .[11.5 µM]
COc1ccc(S(=O)(=O)Nc2ccc3c(c2)OCO3)cc1C(=O)O | / | ? | 32µM | . | / | .
CC(C)(C)/C(O)=C(/C#N)c1nc2ccccc2[nH]1 | 20µM | . | . | . | . | .
CCOC(=O)c1ccccc1NC(=O)CSc1ncc(C(=O)OCC)c(N)n1 | . | ? | 20µM | . | . | .
OCc1nc2ccccc2n1CC(O)Cn1ccc2ccccc21 (stereo not given) | 16µM | . | . | . | . | .
COc1ccc(C(c2nnnn2C2CCCC2)N2CCc3ccccc3C2)cc1OC (stereo not given) | . | ? | 7.94µM | . | . | .
c1ccc(-c2cc3c(-n4cccc4)ncnc3o2)cc1 | . | ? | 20µM | . | / | .
CCc1nc(N2CCCCC2C)c2oc3ccccc3c2n1 (stereo not given) | . | ? | 20µM | . | . | .
O=C(c1[nH]o[n+](=O)c1C(=O)c1csc2ccccc12)c1csc2ccccc12 | .[11.5 µM] | .[11.4 µM] | .[11.4 µM] | .[11.5 µM] | / | .[11.5 µM]
CCCCNc1nc(C)nc2c1nc(-c1ccccc1)n2CCN1CCCCC1 | . | ? | 12.6µM | . | / | .
COC(=O)c1cc2c(s1)-c1ccccc1OC2 | . | / | . | ? | / | /
CCOc1nc(-c2ccc(OC)cc2)ccc1-c1noc(C)n1 | . | . | . | . | . | .
CN1Cc2cc(C(=O)c3cc(Cl)cc(CSc4ncccn4)c3O)cnc2NC1=O | . | 16µM | . | . | . | .
SMILES | ERK AVP block | TSHR agonist | HEK293 cAMP ctrl | Casp7 inh | GBA activity | Casp1 inh
COc1ccc(/C=N/NC(=O)c2cc(-c3ccc(Cl)cc3)n[nH]2)cc1OC | / | . | . | . | / | .
C[C@H]1[C@H](C)CC[C@]2(C(=O)O)CC[C@]3(C)C(=CCC4[C@@]5(C)C[C@@H](O)[C@H](O)[C@@](C)(CO)[C@@H]5CC[C@]43C)[C@H]12 (stereo not given in full) | . | / | / | . | / | .
N#Cc1c(NC(=O)CSc2nnc(-c3ccccc3O)n2-c2ccccc2)sc2c1CCCC2 | . | . | . | . | 10 | .
CN(C)c1ccc(C(c2nnnn2C(C)(C)C)N2CCc3ccccc3C2)cc1 (stereo not given) | . | ? | 15.8µM | . | . | .
C[C@@]1(CO)[C@H](O)CC[C@]2(C)[C@@H]1CC[C@H]1C[C@H]3C[C@]12CC[C@]3(O)COC(=O)CN | .[11.5 µM] | .[11.4 µM] | .[11.4 µM] | .[11.5 µM] | / | .[11.5 µM]
Cc1cc(C)c(C)c(OCC(=O)NCc2nc(-c3ccccc3)no2)c1 | . | ? | ? | . | . | .
CN(C)c1ccc(C(=C2C=CC(=[N+](C)C)C=C2)c2c(O)c(S(=O)(=O)O)cc3cc(S(=O)(=O)O)ccc23)cc1 | ? | .[11.4 µM] | .[11.4 µM] | .[11.5 µM] | / | .[11.5 µM]
COc1ccc(C)cc1Cn1c(S(C)(=O)=O)nc2ccccc21 | . | ? | ? | . | . | .
CCN(CC)CCCNc1cc2n(c(=O)n1)CCc1cc(OC)c(OC)cc1-2 | . | . | . | . | . | .
Cc1cc(N=Cc2c(O)n(-c3ccc4c(c3)OCO4)c(=O)c3ccccc23)ccn1 | . | . | . | ? | 11 | /
COc1ccc(S(=O)(=O)N2CCSC2c2ccc(OC)c(OC)c2)cc1 (stereo not given) | . | . | . | . | / | .
O=C(O)c1ccc(Cc2ccccc2C(=O)O)cc1 | .[11.5 µM] | .[11.4 µM] | .[11.4 µM] | .[11.5 µM] | / | .[11.5 µM]
COC(=O)c1[nH]c2ccc(C)cc2c1NC(=O)CN1CCN(Cc2ccccc2)CC1 | ? | . | . | ? | . | .
NCCCCCCN | . | . | . | . | / | .
COc1ccccc1-c1nc(NCc2cnc(C)cn2)c2ccccc2n1 | . | . | . | . | / | .
COc1ncc2nc(-c3ccc(Cl)cc3)c(=O)n(C[C@H]3CCCO3)c2n1 | . | ? | ? | . | / | .
CCC(c1nnnn1CCc1ccccc1)N(Cc1ccco1)Cc1cc2cccc(C)c2[nH]c1=O (stereo not given) | . | ? | 15.8µM | . | . | .
CCOc1ccc(C2C=C(c3ccc(C)cc3)Nc3nnnn32)cc1 (stereo not given) | . | . | . | ? | . | /
Cc1cc(SCC(=O)c2ccc(Br)cc2)cc(C)[o+]1 | .[11.5 µM] | .[11.4 µM] | .[11.4 µM] | .[11.5 µM] | / | .[11.5 µM]
COC(=O)[C@@]1(Cc2ccc(F)cc2)[C@H]2c3cc(C(=O)N4CCCC4)n(CC4CC4)c3C[C@H]2CN1C(=O)c1ccccc1 | . | ? | 4µM | . | / | .
CCCCn1c(SCC(=O)c2cc(OC)ccc2OC)nc2cc(S(N)(=O)=O)ccc21 | . | ? | 25µM | . | . | .
CC1(C)CC(NC(=O)c2coc(=O)c(Br)c2)CC(C)(C)N1 | 20µM | . | . | . | . | .
COC(=O)[C@@]1(Cc2ccc(OC)cc2)[C@H]2c3cc(C(=O)N4CCCC4)n(Cc4ccc(OC)c(OC)c4)c3C[C@H]2CN1C(=O)c1ccccc1 | . | ? | 5µM | . | / | .
